From PubChem BioAssay (NCATS)
Results filed as inconclusive are left out. Active and inactive are the calls of the source. Unless noted, calls come from the whole dose curve.

Columns and labels:
[1] = Primary qHTS for Huh7 cytotoxicity: counterscreen for inhibitors of MERS-S pseudotyped particle cell entry (AID 1479147); settings: outcome: dose series up to 57.1 µM unless noted
[2] = Primary qHTS for inhibitors of MERS-S pseudo-typed particle cell entry (AID 1479149); settings: outcome: dose series up to 57.1 µM unless noted; note: nearly all actives have a fitted effect of over 60% in size
[3] = Primary qHTS for Vero E6 cytotoxicity: counterscreen for inhibitors of SARS-S pseudo-typed particle cell entry (AID 1479150); settings: outcome: dose series up to 57.1 µM unless noted
[4] = Cytotoxicity counterscreen for inhibitors of SARS-CoV-2 cell entry (AID 1645845); settings: outcome: dose series up to 57.1 µM unless noted; note: nearly all actives have a fitted effect of over 50% in size
Method in brief: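 Expi293F/hACE2 cells seeded overnight; cpd pin-transferred in DMSO, 1 h preincubation, + media, 48 h 37 C 5% CO2; ATPLite 1step luminescence; normalized to cells and no cells.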

[5] = Primary qHTS to identify inhibitors of SARS-CoV-2 cell entry (AID 1645846); settings: SARS-CoV-2 pseudovirus cell entry assay, luminescence; activity change, negative = inhibition: at 57.1 µM (top of the series) unless noted; note: nearly all actives have a fitted effect of over 45% in size
Method in brief: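 Luminescence readout (Bright-Glo luciferase) 48 h after pseudoparticle addition. HEK293-ACE2 cells, 1500/well; compound pre-incubation 1 h; Normalized to spike PP and bald PP.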

[6] = biological target: Glutathione peroxidase 1 (Homo sapiens) (UniProt P07203); experiment: Primary qHTS Assay for Inhibitors of Recombinant Selenoprotein Glutathione Peroxidase 1 (GPX1) (AID 1845191; active = well fitted inhibition curve with a large enough effect; note: nearly all actives have a fitted effect of over 65% in size)
Method in brief: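 Recombinant GPX1 (10 nM final) was preincubated with compound for 30 min at room temperature, then reacted with 1 mM GSH, 0.5 mM CHP, 0.5 mM NADPH and 100 nM glutathione reductase; NADPH fluorescence (340/450 nm) was read at 0 and 15 min.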

[7] = biological target: Phospholipid hydroperoxide glutathione peroxidase GPX4 (Homo sapiens) (UniProt P36969); experiment: Primary qHTS Assay for Inhibitors of Recombinant Selenoprotein Glutathione Peroxidase 4 (GPX4) (AID 1845192; active = well fitted inhibition curve with a large enough effect; note: nearly all actives have a fitted effect of over 65% in size)
Method in brief: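 GR-coupled readout: 100 nM GR, 1 mM GSH, 0.5 mM NADPH; NADPH fluorescence (ex 340/em 450 nm) read at t=0 and after 15 min RT. GPX4 200 nM, preincubated 30 min with compound; substrate 0.5 mM CHP.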

Phospholipid hydroperoxide glutathione peroxidase GPX4 (Homo sapiens), sequence (P36969 whole entry, looked up): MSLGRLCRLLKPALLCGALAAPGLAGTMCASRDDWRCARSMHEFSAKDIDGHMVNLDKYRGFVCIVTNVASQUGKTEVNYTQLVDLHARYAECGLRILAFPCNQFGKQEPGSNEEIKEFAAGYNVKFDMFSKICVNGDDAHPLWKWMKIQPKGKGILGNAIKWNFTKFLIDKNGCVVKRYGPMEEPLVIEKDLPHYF
Glutathione peroxidase 1 (Homo sapiens), sequence (P07203 whole entry, looked up): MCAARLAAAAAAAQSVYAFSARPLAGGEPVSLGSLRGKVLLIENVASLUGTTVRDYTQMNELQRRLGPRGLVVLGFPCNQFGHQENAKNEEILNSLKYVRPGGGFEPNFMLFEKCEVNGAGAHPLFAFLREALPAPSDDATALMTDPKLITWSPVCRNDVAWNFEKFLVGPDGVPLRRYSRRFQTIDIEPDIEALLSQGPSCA

CN(C)C(=O)NC1CCC(CCN2CCN(c3cccc(Cl)c3Cl)CC2)CC1 (configuration not stated)
inactive: Potency [1] | Potency [2] | Potency [3] | Potency [4]
-20.6% [at 27.1 µM]: activity change, negative = inhibition [5]

Cc1cccc(C)c1N(CCCc1cccnc1)C(=O)C(C)N (configuration not stated)
inactive: Potency [1] | Potency [2] | Potency [3] | Potency [4]
-18.9%: activity change, negative = inhibition [5]

CCCCC(F)(F)C1(O)CCC2C(CC(=O)C2CCCCCCC(=O)O)O1 (configuration not stated)
inactive: Potency [1] | Potency [2] | Potency [3] | Potency [4] | Potency [5]

CCC(C)(C)OC(=O)N[C@@H](Cc1c[nH]c2ccccc12)C(=O)N[C@@H](CCSC)C(=O)N[C@@H](CC(=O)O)C(=O)N[C@@H](Cc1ccccc1)C(N)=O
-23%: activity change, negative = inhibition [5]
inactive: Potency [1] | Potency [2] | Potency [3] | Potency [4]

O=C(O)c1cc(=O)c2c3nc4ccccc4oc-3cc(=O)c2[nH]1
-16.2%: activity change, negative = inhibition [5]
inactive: Potency [1] | Potency [2] | Potency [3] | Potency [4]

COc1cc(C[C@@H]2NCCc3cc(O)c(O)cc32)cc(OC)c1OC
-18.7%: activity change, negative = inhibition [5]
inactive: Potency [1] | Potency [2] | Potency [3] | Potency [4]

O=C(O)c1cc2ccccc2c(Cc2c(O)c(C(=O)O)cc3ccccc23)c1O
inactive: Potency [1] | Potency [2] | Potency [3] | Potency [4] | Potency [5]

OC[C@H]1O[C@H](O[C@H]2[C@H](O)[C@@H](O)[C@H](O)O[C@@H]2CO)[C@H](O)[C@@H](O)[C@@H]1O
inactive: Potency [1] | Potency [2] | Potency [3] | Potency [4]
-20.9%: activity change, negative = inhibition [5]

CCCCCCCCCCC(=O)O[C@H]1CC[C@H]2[C@@H]3CCC4=CC(=O)CC[C@]4(C)[C@H]3CC[C@]12C
inactive: Potency [1] | Potency [2] | Potency [3] | Potency [4] | Potency [5] | Potency [6] | Potency [7]

CC[C@H](C)C1NC(=O)[C@H](Cc2ccc(O)cc2)NC(=O)[C@@H](N)CSSC[C@@H](C(=O)N2CCC[C@H]2C(=O)N[C@@H](CC(C)C)C(=O)NCC(N)=O)NC(=O)[C@H](CC(N)=O)NC(=O)[C@H](CCC(N)=O)NC1=O (some centres not stated)
inactive: Potency [1] | Potency [2] | Potency [3] | Potency [4]
-27.2%: activity change, negative = inhibition [5]
